Binding response (% of control) data for 48 compounds are collected here from PubChem BioAssay AID1529 (NMMLSC, 2009).

Structures are written as SMILES. Screen size: about 290,000 compounds; about 4,200 (1.4%) were called active. This is one part of a sample in which actives are shown more often than they occur.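 The calls were made as follows: active = binding response more than 3 SD above or below the average of its plate-row segment, actives on both sides; inconclusive = wells at one plate position flagged as instrument error; inactive = the rest.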

Sequence of Mitogen-activated protein kinase kinase kinase 3 (Homo sapiens) (Q99759 whole entry, looked up): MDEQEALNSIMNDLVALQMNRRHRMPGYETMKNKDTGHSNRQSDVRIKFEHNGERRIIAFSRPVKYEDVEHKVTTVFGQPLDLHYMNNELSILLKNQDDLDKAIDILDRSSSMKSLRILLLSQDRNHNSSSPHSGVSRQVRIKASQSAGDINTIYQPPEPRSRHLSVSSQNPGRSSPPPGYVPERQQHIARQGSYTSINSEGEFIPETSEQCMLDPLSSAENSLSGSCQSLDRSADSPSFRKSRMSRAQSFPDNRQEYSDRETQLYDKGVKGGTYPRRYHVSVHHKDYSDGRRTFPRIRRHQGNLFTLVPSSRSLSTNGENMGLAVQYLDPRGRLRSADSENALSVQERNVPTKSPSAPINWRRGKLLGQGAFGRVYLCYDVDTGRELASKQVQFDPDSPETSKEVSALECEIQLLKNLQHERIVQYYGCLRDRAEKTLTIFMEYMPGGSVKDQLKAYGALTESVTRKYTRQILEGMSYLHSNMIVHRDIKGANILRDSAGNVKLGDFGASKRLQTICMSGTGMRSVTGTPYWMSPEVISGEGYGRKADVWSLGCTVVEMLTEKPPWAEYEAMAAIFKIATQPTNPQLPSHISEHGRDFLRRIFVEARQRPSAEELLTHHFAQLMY

The assay has as its target Mitogen-activated protein kinase kinase kinase 3 (Homo sapiens) (UniProt Q99759). Briefly: compounds raising or lowering MEK5 association with MEKK3 PB1 – biochemical, wildtype MEKK3, multiplex bead flow cytometry, Alexa488-MEK5, primary screen (AID 1529).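 Also: Alexa488 bead fluorescence after subtracting the streptavidin-only scavenger bead signal.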 Conditions: bead-based flow cytometry, Alexa488-MEK5 binding to MEKK3; at 10 µM; actives lie on both sides; 0 = blocked by unlabeled MEK5, 100 = vehicle. A general note: A flow cytometer gives signals particle by particle.
As for `COc1cccc(Nc2ncccc2C(=O)O)c1`, the binding response (% of control) was 3% [inhibitor] (active).

In the case of `CCOC(=O)/C(C#N)=C/c1ccc(N2CCCCC2)cc1`, the binding response (% of control) was 99% (inactive).

Turning to `O=C(Nc1ccn(Cc2ccccc2)n1)c1n[nH]c([N+](=O)[O-])c1Cl`, the binding response (% of control) is 99% (inactive).

Take `CCOC(=O)C[C@H]1c2ccc(C(F)(F)F)cc2S(=O)(=O)N1c1ccccc1`: the binding response (% of control) is 95% (inactive).

As to `Cc1nc2ccc(S(=O)(=O)NCC(=O)O)cc2s1`, the binding response (% of control) was 106% (inactive).

On to `Cc1ccc(CC2C(=O)N(c3ccc(F)cc3)C(=O)C2C)cc1` (stereo not drawn), for which the binding response (% of control) was 99% (inactive).

In the case of `O=C(NCC1CCCCC1)c1cc(S(=O)(=O)N2CCCCC2)ccc1N1CCOCC1`, the binding response (% of control) was 4% [inhibitor] (active).

With `COc1cccc(OC)c1C(=O)Nc1ccc(Cc2ccncc2)cc1`, the binding response (% of control) was 147% (active).

On to `COc1ccc(OC)c(/C(C)=N\NC(=O)c2cc3cc(Cl)ccc3n2C)c1`, for which the binding response (% of control) was 103% (inactive).

As for `c1ccc(-c2nnc(SCc3nc4ccccc4[nH]3)o2)cc1`, the binding response (% of control) was 98% (inactive).

Regarding `Cc1cc(C)cc(N(CC(=O)N2CC=C(c3ccccc3)CC2)S(=O)(=O)c2c(C)noc2C)c1`, the binding response (% of control) is 112% (inactive).

In the case of `Cc1cnc(NC(=O)Cn2cnc3c2c(=O)n(C)c(=O)n3C)s1`, the binding response (% of control) is 136% (active).

With `COC(=O)Cn1cnc2scc(-c3ccc(C)c(C)c3)c2c1=O`, the binding response (% of control) is 105% (inactive).

As to `COc1cc(/C=N/NC(=O)Cc2ccccc2)cc(OC)c1OC`, the binding response (% of control) was 98% (inactive).

As for `CCC(C)OC(=O)C(C)Oc1ccc(-c2ccccc2)cc1` (stereo not drawn), the binding response (% of control) is 2% [inhibitor] (active).

As to `COC(=O)c1ccc(NC(=O)c2cc3c(CO)cnc(C)c3oc2=Nc2cccc(C(N)=O)c2)cc1`, the binding response (% of control) was 102% (inactive).

With `CC1CCC2(CC1)NC(=O)N(CC(=O)c1ccc3c(c1)OCO3)C2=O` (stereo not drawn), the binding response (% of control) is 99% (inactive).

Consider `CCCC[C@@H]1CN=C(N)N1CCCC`, for which the binding response (% of control) is 89% (inactive).

For the compound `CC(C)(C)n1nc(Cc2cccc3ccccc23)c(C#N)c1N`, the binding response (% of control) was 101% (inactive).

On to `CCNC(=O)Nc1ccc(S(=O)(=O)Nc2cnc(C)nc2C)cc1`, for which the binding response (% of control) was 101% (inactive).

For `CCOc1ccc(NC(=O)C/C(C)=N/NC(=O)Cc2cccs2)cc1`, the binding response (% of control) was 99% (inactive).

As for `Cc1cc(C)cc(C(=O)NC(=S)Nc2ccc3[nH]c(=O)[nH]c3c2)c1`, the binding response (% of control) was 105% (inactive).

Consider `COc1cc([N+](=O)[O-])ccc1NC(=O)CN1CCCC1`, for which the binding response (% of control) is 104% (inactive).

As for `O=C(Nc1ccc(C(=O)O)cc1)/C(=C/c1ccc([N+](=O)[O-])cc1)NC(=O)c1ccccc1`, the binding response (% of control) is 97% (inactive).

Turning to `COc1ccc(/C=N/N=C2/C(=O)Nc3ccccc32)cc1O`, the binding response (% of control) was 100% (inactive).

Regarding `Cc1ccc(SCC(=O)Nc2ccc3c(c2)OCCO3)cc1`, the binding response (% of control) is 127% (inactive).

Turning to `COc1ccc(-c2[nH]ncc2CN(C)Cc2c(C)n[nH]c2C)c(OC)c1`, the binding response (% of control) is 0% [inhibitor] (active).

Turning to `CC(C)(C)NC(=O)c1cccc(NC(=O)Cc2ccc(Br)cc2)c1`, the binding response (% of control) is 163% (active).

Turning to `O=C(CN(c1cc(C(F)(F)F)ccc1Cl)S(=O)(=O)c1ccccc1)NCc1cccnc1`, the binding response (% of control) was 101% (inactive).

Consider `CC(C)(C)NC(=O)c1ccc(Cn2cc(C(F)(F)F)ccc2=O)cc1`, for which the binding response (% of control) was 100% (inactive).

Regarding `O=C(NC(Cc1c[nH]c2ccccc12)C(=O)O)/C(=C/c1ccco1)NC(=O)c1ccccc1` (stereo not drawn), the binding response (% of control) is 101% (inactive).

In the case of `O=C(Cc1cccc2ccccc12)Nc1ccc2oc(-c3ccccc3)nc2c1`, the binding response (% of control) is 129% (active).

Take `CC1(C)Cc2cccc(OCC(=O)NCc3ccccc3)c2O1`: the binding response (% of control) is 100% (inactive).

With `Cc1ccc(NC(=O)CN2CCC(C(N)=O)CC2)cc1[N+](=O)[O-]`, the binding response (% of control) was 98% (inactive).

Take `Cc1cc(C(=O)OCC(=O)N2c3ccccc3NC(=O)C2(C)C)c(C)n1-c1ccccc1`: the binding response (% of control) is 130% (active).

With `Cc1ccccc1NC(=O)N1CCCC1C(=O)NCc1ccccc1` (stereo not drawn), the binding response (% of control) is 114% (inactive).

For the compound `C=CC1=C(C(=O)O)N2C(=O)[C@@H](NC(=O)/C(=N/OCC(=O)O)c3csc(N)n3)[C@H]2SC1`, the binding response (% of control) was 97% (inactive).

Regarding `Cc1cccc(OCC(=O)Nc2ccc(C(=O)O)cc2NC(=O)COc2cccc(C)c2)c1`, the binding response (% of control) was 105% (inactive).

On to `CCOc1ccc(NC(=O)C2CCN(C(=O)N3CCOc4ccccc43)CC2)cc1`, for which the binding response (% of control) is 103% (inactive).

Turning to `O=c1c2ccccc2nnn1CSc1nnnn1-c1ccccc1`, the binding response (% of control) was 101% (inactive).

Consider `COc1ccc2[nH]c(=O)c(CN(Cc3cccnc3)S(=O)(=O)c3ccccc3F)cc2c1`, for which the binding response (% of control) was 100% (inactive).

For the compound `CCOC(=O)Cn1c(O)c(N=NC(=O)CNC(=O)Cc2ccccc2)c2ccccc21`, the binding response (% of control) is 99% (inactive).

With `COc1ccc(OCC(=O)NNC(=O)c2cccc(C)c2)cc1`, the binding response (% of control) was 103% (inactive).

Turning to `CCOc1ccc(NC(=O)Nc2cc(C)on2)cc1`, the binding response (% of control) was 102% (inactive).

Regarding `COc1cccc(/C(C)=N/Nc2ncc(Cl)cc2Cl)c1`, the binding response (% of control) was 135% (active).

On to `Cn1c(=O)c2c(nc(NCCc3ccccc3)n2Cc2ccccc2)n(C)c1=O`, for which the binding response (% of control) is 96% (inactive).

In the case of `CCn1c(SCC(=O)NC2CCCC2)nnc1-c1ccoc1C`, the binding response (% of control) was 98% (inactive).

Consider `CC(=O)c1ccc(NC(=S)NC(=O)CC(C)C)cc1`, for which the binding response (% of control) is 104% (inactive).
